HTT cytoprotect = qHTS Multiplex Assay to Identify Dual Action Probes in a Cell Model of Huntington: Cytoprotection (ATP); PC12 HTT-Q103 induced, cytoprotection, ATP luminescence, 40 h; AID 1471, 2008; Potency, µM (top dose mostly 56.4 µM), usual class: activators; hit rate 0.14% among 230,000; also: nearly all actives have a fitted effect of over 45% in size
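Rat PC12, Q103 Htt exon1-GFP fusion, ecdysone promoter; tebufenozide inducer 100 nM final; compound titration; qHTS, 1500 cells/well; ATPlite luminescent read.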
TGFb inhibitor = qHTS for Inhibitors of TGF-b; HepG2 CAGA-GFP TGF-b/SMAD3 reporter, GFP fluorescence, 18 h; TGF-beta stimulated, 500 pg/mL final; Potency, µM (top dose mostly 46.1 µM), hits mostly inhibitors; hit rate 1.2% among 410,000; AID 588855, 2011; also: nearly all actives have a fitted effect of over 65% in size
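GFP signal (ex488/em500-530) from TGF-beta-stimulated HEPG2 CAGA-GFP cells, 500 pg/mL final, 18 h at 37 degrees C in DMEM plus 1% FBS, normalized to unstimulated and DMSO-stimulated controls.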
HepG2 tox-1 = qHTS for Inhibitors of TGF-b: Cytotox Counterscreen; HepG2 CAGA-GFP viability, ATP luminescence, 18 h; Potency, µM (titrated, usually from 46.1 µM), actives largely listed as cytotoxic; hit rate 0.76% among 410,000
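HepG2 CAGA-GFP cells (1000/well, DMEM with 1% FBS) received compound, then TGF-beta at 500 pg/mL final, and were incubated 18 hours at 37 degrees C. Viability was read by CellTiter-Glo luminescence. Media-only wells were set as complete cell-killing and DMSO as no toxicity.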
HTT aggregate = qHTS Multiplex Assay to Identify Dual Action Probes in a Cell Model of Huntington: Aggregate Formation (GFP); PC12 HttQ103-GFP aggregates, Acumen cytometry, 40 h; Potency, µM (doses to about 46.1 µM), most hits filed as inhibitors; hit rate 1.1% among 220,000; AID 1688, 2009; also: nearly all actives have a fitted effect of over 60% in size
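PC12 cells stably carrying ecdysone-inducible HTT exon 1 Q103–GFP were induced with tebufenozide (100 nM final) and treated with library compounds in titration. GFP aggregates in lysates were counted by laser scanning cytometry.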
S2 tox = Viability Counterscreen for Primary qHTS for Inhibitors of ATXN expression; S2 cells (HEK-293 line with an ATXN2-luciferase reporter) viability, CellTiter-Fluor protease fluorescence, 24 h; Potency, µM (titrated, usually from 56.7 µM), most hits filed as cytotoxic; hit rate 0.49% among 400,000; AID 651635, 2014; also: nearly all actives have a fitted effect of over 40% in size
ATXN2 expr inh = Primary qHTS for Inhibitors of ATXN expression | hit rate 0.72% among 360,000 | HEK-293 ATXN2-luciferase reporter, luminescence, 24 h | Potency, µM (top dose mostly 57 µM), actives largely listed as inhibitors | AID 1745845, 2022; also: nearly all actives have a fitted effect of over 55% in size
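ATXN2-luciferase reporter cells (luciferase flanked by upstream and downstream ATXN2 gene portions) were treated 24 h at 37 °C with compounds at up to 57 uM. SteadyGlo luminescence gave expression; GF-AFC fluorescence gave viability.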
TGFb confirm = qHTS for Inhibitors of TGF-b: Confirmation of Cherry Picks | HepG2 CAGA-GFP TGF-b reporter, GFP fluorescence, 18 h; cells stimulated with TGF-beta, 500 pg/mL | AID 720534, 2013 | shares compounds with TGFb inhibitor | hit rate 63% among 1,600 | Potency, µM (doses to about 46.1 µM), most hits filed as inhibitors; also: nearly all actives have a fitted effect of over 65% in size
HepG2 tox-2 = qHTS for Inhibitors of TGF-b: Cytotox Counterscreen for Cherry Picks; AID 720535, 2013; Potency, µM (highest dose often 46.1 µM), hits mostly inhibitors; hit rate 27% among 1,600; shares compounds with TGFb inhibitor; HepG2 CAGA-GFP viability, ATP luminescence, 18 h; cells stimulated with TGF-beta, 500 pg/mL; also: nearly all actives have a fitted effect of over 70% in size
TGFb CCL64 inh = qHTS for Inhibitors of TGF-b: CCL64 Cells Orthogonal Assay for Cherry Picks; shares compounds with TGFb inhibitor; CCL64 CAGA-GFP reporter, TGF-b stimulated, GFP fluorescence, 18 h; Potency, µM (titrated, usually from 46.1 µM), hits mostly inhibitors; hit rate 41% among 1,600; AID 720536, 2013; also: nearly all actives have a fitted effect of over 65% in size
TGFb COP inh = qHTS for Inhibitors of TGF-b: Hit Validation in HepG2 Cells using COP promoter; hit rate 3% among 1,600; shares compounds with TGFb inhibitor; AID 720537, 2013; Potency, µM (doses to about 46.1 µM), most hits filed as inhibitors; HepG2 COP-GFP TGF-b reporter, GFP fluorescence, 18 h; cells stimulated by added recombinant TGF-beta; also: nearly all actives have a fitted effect of over 70% in size
Of the large screens only hits and unclear results are named; the others gave an inactive call (follow-up assays come after a bar, where shown); ! = not confirmed by another sample. In the library only some 2.8% were active in any assay of this set; here they are far more common. Calls follow the shape of the dose curve; as a rule, active = well fitted curve in the direction sought with a large enough effect; inconclusive = small, poorly fitted or top-dose-only effect, or another doubt; inactive = no such curve, though single readings can be large; an effect the other way counts as inactive or inconclusive.

COc1ccc(CNC(=O)c2c(C)oc3c2C(=O)c2ccccc2C3=O)cc1	TGFb inhibitor 1µM, HepG2 tox-1 0.891µM, HTT aggregate inconclusive, ATXN2 expr inh inconclusive (no result: HTT cytoprotect) | TGFb confirm 0.651µM | HepG2 tox-2 1.03µM | TGFb CCL64 inh 5.17µM | TGFb COP inh 2.06µM
COc1ccc(C2=NNC(=Nc3cc(S(=O)(=O)N(C)C)ccc3C)SC2)c(OC)c1	TGFb inhibitor inconclusive, S2 tox inconclusive (no result: ATXN2 expr inh) | TGFb confirm inconclusive | HepG2 tox-2 inconclusive | TGFb CCL64 inh inconclusive | TGFb COP inh inactive
O=C(NCc1ccc2c(c1)OCO2)c1nc(S(=O)(=O)Cc2ccccc2)ncc1Cl	TGFb inhibitor 10µM, S2 tox inconclusive, ATXN2 expr inh inconclusive (no result: HTT cytoprotect, HTT aggregate) | TGFb confirm 2.3µM | HepG2 tox-2 3.7µM | TGFb CCL64 inh 2.6µM | TGFb COP inh 23µM
COc1ccccc1C1CN(Cc2cnn(C)c2)Cc2ccccc2O1 (stereo unspecified)	none (no result: HTT cytoprotect, TGFb inhibitor, HepG2 tox-1, HTT aggregate, ATXN2 expr inh)
O=C(C1=C[C@@H](C2CCCCC2)C[C@@H](OCc2ccc(CO)cc2)O1)N1CCN(Cc2ccc3c(c2)OCO3)CC1	TGFb inhibitor 11µM, S2 tox inconclusive, ATXN2 expr inh inconclusive | TGFb confirm 21µM | HepG2 tox-2 inactive | TGFb CCL64 inh inconclusive | TGFb COP inh inactive
O=S(=O)(Nc1ccc2c(c1)OCCO2)c1ccc2oc3ccccc3c2c1	TGFb inhibitor 10µM, HTT aggregate 11.2µM | TGFb confirm 23.1µM | HepG2 tox-2 inconclusive | TGFb CCL64 inh inconclusive | TGFb COP inh inactive
COc1ccc(-c2cc(C)cc3c2OC(CNC(=O)c2cc(C(C)C)on2)C3)nn1 (stereo unspecified)	none (no result: HTT cytoprotect, TGFb inhibitor, HepG2 tox-1, HTT aggregate, ATXN2 expr inh)
O=C(NCc1ccccc1)c1nc(S(=O)(=O)Cc2ccccc2)ncc1Cl	TGFb inhibitor 6.3µM, HepG2 tox-1 8.9µM!, S2 tox inconclusive (no result: HTT cytoprotect, HTT aggregate, ATXN2 expr inh) | TGFb confirm 4.6µM | HepG2 tox-2 5.2µM | TGFb CCL64 inh 2.3µM | TGFb COP inh 29µM
Cc1ccc(Nc2nc(-c3cccnc3)nc3ccccc23)cc1	TGFb inhibitor inconclusive, HepG2 tox-1 20µM, HTT aggregate inconclusive, S2 tox inconclusive, ATXN2 expr inh inconclusive | TGFb confirm inconclusive | HepG2 tox-2 inconclusive | TGFb CCL64 inh inconclusive | TGFb COP inh inactive
CCn1nc(C(=O)OC(C(=O)c2c[nH]c3ccccc23)c2ccccc2)c2ccccc2c1=O (stereo unspecified)	TGFb inhibitor 11µM | TGFb confirm 21µM | HepG2 tox-2 inactive | TGFb CCL64 inh inconclusive | TGFb COP inh inactive
N#Cc1nc(N(c2ccccc2)c2ccccc2)nc(-n2cccc2)n1	TGFb inhibitor inconclusive (no result: HTT cytoprotect, HTT aggregate, S2 tox, ATXN2 expr inh)

Assay outcomes: PubChem, National Center for Advancing Translational Sciences (NCATS)
